Rows were chosen to be rich in hits. Some 1.9% of all compounds tested hit in one or more screens of this group.
14-3-3 Bad PPI = disrupts binding of bovine 14-3-3 zeta to phospho-Bad peptide. 220,000 tested, 0.71% active. P63103. inhibition, % at 21.7 µM. TR-FRET 14-3-3zeta/Dy647-pBad peptide displacement, 1 h. AID 781;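 active means inhibition above about 70%, limit read from the data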
eIF4H inh = inhibitors of RNA binding by human eIF4H | eIF4H fluorescence polarization binding assay | inhibition, % at 35 µM | 290,000 tested, 0.94% active | Q15056;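 further: calls also rest on retests at 20 µM and on dose response follow-up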
eIF4E-4G inh = inhibitors of eIF4E and eIF4G interaction in translation initiation | TR-FRET eIF4E-eIF4GI(517-606) binding, 2 h | inhibition, % at 21.7 µM | 220,000 tested, 0.37% active;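 active means inhibition above about 30%, limit read from the data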
PABP FP inh = blocks human PABP binding to poly(A) RNA | AID 2014 | calls only at 35 µM | 290,000 tested, 1% active | fluorescence polarization | P11940;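 further: calls also rest on retests at 20 µM and on dose response follow-up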
PABP1 MLLE inh = blocks PAM2 peptide binding to the PABP1 MLLE domain; P11940; GST-MLLE / FITC-PAM2 fluorescence polarization; inhibition, % at 20 µM; 360,000 tested, 0.36% active; AID 588489; in the data active means inhibition above about 35%, passing the limit was not always enough
Of the large screens only hits and unclear results are named; the others gave an inactive call; ! = a repeat was not active; [ ] = dose if it differs, or a comment. Unless noted, how the calls were made is not given here.

O=C1CCCN1C(=O)c1cncc(Br)c1	none
CCN(CC)c1ccc(N=Cc2c(O)n(CCc3ccc(OC)c(OC)c3)c(=O)[nH]c2=O)cc1	none
COc1ccc(C(=O)C2CCCN(Cc3cccc(C)n3)C2)c(OC)c1 (stereo not drawn)	eIF4H inh 92, PABP FP inh active
COc1ccc(OC)c(N2C(=O)/C(=C/c3ccco3)C(=O)NC2=S)c1	eIF4H inh 63, PABP FP inh active (no result: 14-3-3 Bad PPI, eIF4E-4G inh, PABP1 MLLE inh)
CCCCC(=O)N/N=C/c1c(O)n(CC)c(=S)[nH]c1=O	eIF4H inh 56
CC(Cc1ccccc1)[n+]1cc(/N=C(\[O-])N(C)C)on1 (stereo not drawn)	14-3-3 Bad PPI 85
C[C@]12CCC3[C@@H](CCC4=CC(=O)CC[C@@]43C=O)C1CCC2=O (stereo partly drawn)	none (no result: 14-3-3 Bad PPI, eIF4E-4G inh)
CN1CCN(C(=O)COc2ccc(S(=O)(=O)NCc3ccccc3)cc2Cl)CC1	14-3-3 Bad PPI 75
c1cncc(C2CCCCN2)c1 (stereo not drawn)	none
O=c1c2ccccc2nc(-c2ccccc2)n1-c1ccccc1	none
COc1cc(CC(=O)N2C[C@H]3C[C@@H](C2)c2cccc(=O)n2C3)cc(OC)c1OC	none (no result: 14-3-3 Bad PPI, eIF4H inh, eIF4E-4G inh, PABP FP inh)
O=C(O)Cn1cc(/C=C2\C(=O)NC(=O)N(c3ccc(Cl)cc3)C2=O)c2ccccc21	eIF4H inh inconclusive, PABP FP inh inconclusive (no result: 14-3-3 Bad PPI, eIF4E-4G inh)
C[N+](C)(C)CCc1ccc(O)cc1	eIF4H inh inconclusive, PABP FP inh active
CCN1CCN(Cc2cc(Br)cc(Br)c2O)CC1	14-3-3 Bad PPI 78
CCN(CC)c1ccc(C=C2C(=O)NC(=S)NC2=O)cc1	none
COc1ccc(N2C(=O)/C(=C/c3cc(C)n(-c4ccc(C)cn4)c3C)C(=O)NC2=S)c(OC)c1	PABP FP inh active
COc1ccc(OC)c(N2C(=O)NC(=O)/C(=C/c3ccc([N+](=O)[O-])s3)C2=O)c1	none
O=C(O)CCC(=O)NCCC1=c2ccccc2=N/C1=C\c1c(O)n(Cc2ccc(F)cc2)c(=S)[nH]c1=O	14-3-3 Bad PPI 75, eIF4E-4G inh 60
COc1cc2c(cc1OC)-c1c(OC)c(OC)cc3c1[C@H](C2)N(C)CC3	none
Cc1cc(S(=O)(=O)NCC(C)C)ccc1OCC(=O)N1CCN(Cc2ccccc2)CC1	none
Cc1ccccc1-n1c(C)cc(/C=C2/C(=O)NC(=O)N(Cc3ccco3)C2=O)c1C	eIF4H inh inconclusive, PABP FP inh active
CS(=O)(=O)c1ccc(C(=O)N2CCC(C(=O)O)(c3ccccc3)CC2)cc1	none (no result: 14-3-3 Bad PPI, eIF4E-4G inh)
COc1ccc(OC(=O)N(C)C[C@H]2OCc3cnnn3CCCC(=O)N([C@H](C)CO)C[C@H]2C)cc1	none (no result: 14-3-3 Bad PPI, eIF4H inh, eIF4E-4G inh, PABP FP inh)
O=C1C2(c3ccccc3)CN3CN(C2)CC1(c1ccccc1)C3	none
c1cncc(C2CCCCN2Cc2ccc3c(c2)OCO3)c1 (stereo not drawn)	14-3-3 Bad PPI 71
Clc1ccc(C(c2ccc(Cl)cc2)n2cc[n+](CC(OCc3ccc(Cl)cc3Cl)c3ccc(Cl)cc3Cl)c2)cc1 (stereo not drawn)	none (no result: 14-3-3 Bad PPI, eIF4H inh, eIF4E-4G inh, PABP FP inh)
O=c1c2ccccc2[se]n1-c1ccccc1	eIF4E-4G inh 77, PABP1 MLLE inh 37
COC(=O)C1=C(c2ccc(OC(F)(F)F)cc2)C[C@@H]2CC[C@H]1N2C(=O)NC(C)C	none (no result: 14-3-3 Bad PPI, eIF4H inh, eIF4E-4G inh, PABP FP inh)
Cc1ccc(-n2c(C)cc(/C=C3/C(=O)NC(=O)N(Cc4ccco4)C3=O)c2C)cc1	eIF4H inh inconclusive
O=C(Cn1ccc2ccccc2c1=O)NCC(=O)N1CCC2(CC1)OCCO2	none
O=S(=O)(c1ccccc1)N1CCN2CCCC2C1 (stereo not drawn)	eIF4H inh 96, PABP FP inh active (no result: 14-3-3 Bad PPI, eIF4E-4G inh)
CCC(C)n1c(O)c(C=Nc2cccc(C(F)(F)F)c2)c(=O)[nH]c1=S (stereo not drawn)	eIF4H inh 60, PABP FP inh active
CCN(CC)c1ccc(N=Cc2c(O)n(-c3cc(OC)ccc3OC)c(=O)[nH]c2=O)cc1	eIF4H inh 99, PABP FP inh active
COC(=O)C1=C(c2cc3ccccc3s2)C[C@@H]2CC[C@H]1N2C(=O)N1CCC(O)CC1	none (no result: 14-3-3 Bad PPI, eIF4H inh, eIF4E-4G inh, PABP FP inh)
O=c1cccc2n1CC1CC2CN(S(=O)(=O)c2ccccc2)C1 (stereo not drawn)	none
Nc1c(C(=O)NCc2ccco2)c2nc3ccccc3nc2n1CCN1CCCCC1	eIF4H inh 72, PABP FP inh active
COc1cc(N2CCOCC2)ccc1C=C1C(=O)NC(=O)NC1=O	eIF4H inh 69, PABP FP inh active
Cc1ccc(CN(Cc2ccccc2)C(=S)NCC(=O)N2CCC3(CC2)OCCO3)o1	eIF4E-4G inh 80
C[C@]12CC[C@@H]3c4ccc(O)c(O)c4CC[C@H]3[C@@H]1CC[C@@H]2O	eIF4E-4G inh 42
COC(=O)C1=C(c2ccc(OC(F)(F)F)cc2)C[C@@H]2CC[C@H]1N2C(=O)NCCOc1ccccc1Cl	none (no result: 14-3-3 Bad PPI, eIF4H inh, eIF4E-4G inh, PABP FP inh)
CC(=O)O[C@H]1[C@H]2O[C@]23[C@@H]2CC[C@]4(O)C[C@@H](O)CC[C@]4(C)C2CC[C@]3(C)[C@H]1c1ccc(=O)oc1 (stereo partly drawn)	none (no result: 14-3-3 Bad PPI, eIF4H inh, eIF4E-4G inh, PABP FP inh)
Cc1nn(CCC#N)c2c1P(=S)(N1CCCC1)OC(c1ccc(F)cc1)=N2 (stereo not drawn)	eIF4E-4G inh 32
CCN1CCN(Cc2cc(Br)ccc2O)CC1	none
O=C1NC(=S)N(c2ccc(Cl)cc2)C(=O)/C1=C/N1CCN(C(=O)c2ccco2)CC1	PABP FP inh active
CC(C)CN(CC(C)C)c1ccc(C=C2C(=O)NC(=S)NC2=O)cc1[N+](=O)[O-]	eIF4E-4G inh 62[fluorescence artefact?]
Cc1cccc(-n2c(C)nc3ccccc3c2=O)c1C	PABP FP inh active
O=C(Cc1ccccc1)N1CCN(CC2CC=CCC2)CC1 (stereo not drawn)	14-3-3 Bad PPI 77
c1cncc(C2Nc3cccc4cccc(c34)N2)c1	eIF4H inh 92, PABP FP inh active
O=C(O)Cn1cc(C=C2C(=O)NC(=O)NC2=O)c2ccccc21	eIF4H inh inconclusive, PABP FP inh active (no result: 14-3-3 Bad PPI, eIF4E-4G inh)
COC(=O)C1=C(c2ccc(Cl)c(C(F)(F)F)c2)C[C@@H]2CC[C@H]1N2C(=O)NCc1ccco1	none (no result: 14-3-3 Bad PPI, eIF4H inh, eIF4E-4G inh, PABP FP inh)
CN1CC2CN(Cc3ccccc3)S(=O)(=O)C2C1 (stereo not drawn)	none (no result: 14-3-3 Bad PPI, eIF4H inh, eIF4E-4G inh, PABP FP inh)
COC(=O)C1=C(c2ccc(Cl)c(C(F)(F)F)c2)C[C@@H]2CC[C@H]1N2C(=O)NCCOc1ccccc1	none (no result: 14-3-3 Bad PPI, eIF4H inh, eIF4E-4G inh, PABP FP inh)
O=C(/C=C/c1ccccc1)N1Cc2ccccc2-n2nncc2C1	none (no result: 14-3-3 Bad PPI, eIF4H inh, eIF4E-4G inh, PABP FP inh)
Cc1cc(/C=C2\C(=O)NC(=O)N(c3ccc(F)cc3)C2=O)c(C)n1-c1ccc(C(=O)O)cc1	PABP FP inh active
CNc1cc(Cl)c2nonc2c1[N+](=O)[O-]	PABP1 MLLE inh 40
Nc1cncc(C(=O)O)c1	eIF4H inh 53!
C=CCn1cc(C=C2C(=O)NC(=O)NC2=O)c2ccccc21	eIF4H inh inconclusive, PABP FP inh inconclusive (no result: 14-3-3 Bad PPI, eIF4E-4G inh)
CCCCn1c(O)c(C(C)=NCCc2c[nH]c3ccccc23)c(=O)[nH]c1=O	eIF4H inh 84, PABP FP inh active
COc1cc2c(cc1O)CC1c3c(cc(O)c(OC)c3-2)CCN1C (stereo not drawn)	eIF4H inh 81!, PABP FP inh active!

Source: PubChem (several laboratories)
